# Key:
# Assay in all cases: DAPPL (digital affinity profiling via proximity ligation, sequencing); 10 mM Tris-HCl pH 7.5, 50 mM NaCl, 1 mM DTT, 4% glycerol, room temperature, 30 min; GST-TFs on glutathione beads, 16-mer random dsDNA library, 0.1% formaldehyde crosslink after washing; high values mean tight binding
# Conditions in all cases: protein: recombinant; tags: N-terminal GST; dsDNA, one strand shown
# FLI1 = biological target: T1, FLI1 (Homo sapiens, UniProt Q01543 1-452)
# T1 sequence: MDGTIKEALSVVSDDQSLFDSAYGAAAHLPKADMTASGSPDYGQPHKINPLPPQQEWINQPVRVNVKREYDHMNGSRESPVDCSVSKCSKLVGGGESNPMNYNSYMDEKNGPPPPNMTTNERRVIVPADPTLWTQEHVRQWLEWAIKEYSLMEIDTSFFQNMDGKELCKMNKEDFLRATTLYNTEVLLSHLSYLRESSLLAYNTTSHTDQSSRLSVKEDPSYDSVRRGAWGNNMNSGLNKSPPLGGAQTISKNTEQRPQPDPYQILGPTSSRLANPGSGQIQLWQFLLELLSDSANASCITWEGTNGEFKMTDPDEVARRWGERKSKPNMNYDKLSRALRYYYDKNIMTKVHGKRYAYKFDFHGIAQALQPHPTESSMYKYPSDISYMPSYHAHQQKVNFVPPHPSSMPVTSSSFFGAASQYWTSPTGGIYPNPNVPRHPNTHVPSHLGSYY
# Summary of the method: (§1)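 Sequencing on an Illumina NextSeq500 followed washing, crosslinking with 0.1% formaldehyde, proximity ligation (BsaI/T4 ligase, 1 h, 37 °C) and PCR amplification of pools that had been incubated for 30 min at room temperature with 200 nmole of a random double-stranded 16-mer DNA library in Tris/NaCl/DTT/glycerol buffer. Each pool held DNA-barcoded human transcription factors, expressed in yeast as GST fusions and captured on glutathione beads, plus a tag-only sample. Binding signal is a hexamer's read frequency for a factor divided by its frequency in the tag-only sample.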
# ELK1 = biological target: T2, ELK1 (Homo sapiens, UniProt P19419 1-428)
# T2 sequence: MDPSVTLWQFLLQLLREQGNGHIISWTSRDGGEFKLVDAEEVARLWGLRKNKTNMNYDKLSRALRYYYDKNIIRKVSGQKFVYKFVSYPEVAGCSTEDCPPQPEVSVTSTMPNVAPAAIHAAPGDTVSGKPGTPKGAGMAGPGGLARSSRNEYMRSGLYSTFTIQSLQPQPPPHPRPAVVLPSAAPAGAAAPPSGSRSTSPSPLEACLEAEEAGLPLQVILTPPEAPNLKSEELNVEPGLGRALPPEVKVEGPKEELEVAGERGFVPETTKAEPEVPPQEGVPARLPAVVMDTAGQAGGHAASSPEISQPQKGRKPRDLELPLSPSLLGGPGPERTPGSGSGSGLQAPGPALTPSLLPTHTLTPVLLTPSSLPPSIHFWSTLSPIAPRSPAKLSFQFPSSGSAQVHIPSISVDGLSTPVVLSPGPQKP
# Summary of the method: as §1
# GABPA = biological target: T3, GABPA (Homo sapiens, UniProt Q06546 1-454)
# T3 sequence: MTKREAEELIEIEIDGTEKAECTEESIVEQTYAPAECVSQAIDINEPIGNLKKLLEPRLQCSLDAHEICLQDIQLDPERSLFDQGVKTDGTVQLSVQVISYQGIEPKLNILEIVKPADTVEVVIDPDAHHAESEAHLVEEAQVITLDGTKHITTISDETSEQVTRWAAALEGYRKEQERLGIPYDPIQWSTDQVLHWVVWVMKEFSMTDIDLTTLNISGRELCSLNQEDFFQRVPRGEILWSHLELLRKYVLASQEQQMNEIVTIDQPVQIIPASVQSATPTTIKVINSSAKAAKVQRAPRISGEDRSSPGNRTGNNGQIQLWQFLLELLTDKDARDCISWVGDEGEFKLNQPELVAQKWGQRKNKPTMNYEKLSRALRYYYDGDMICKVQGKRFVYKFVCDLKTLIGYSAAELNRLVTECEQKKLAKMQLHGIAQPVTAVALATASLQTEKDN
# Summary of the method: as §1
# ERG = biological target: T4, ERG (Homo sapiens, UniProt P11308 1-479)
# T4 sequence: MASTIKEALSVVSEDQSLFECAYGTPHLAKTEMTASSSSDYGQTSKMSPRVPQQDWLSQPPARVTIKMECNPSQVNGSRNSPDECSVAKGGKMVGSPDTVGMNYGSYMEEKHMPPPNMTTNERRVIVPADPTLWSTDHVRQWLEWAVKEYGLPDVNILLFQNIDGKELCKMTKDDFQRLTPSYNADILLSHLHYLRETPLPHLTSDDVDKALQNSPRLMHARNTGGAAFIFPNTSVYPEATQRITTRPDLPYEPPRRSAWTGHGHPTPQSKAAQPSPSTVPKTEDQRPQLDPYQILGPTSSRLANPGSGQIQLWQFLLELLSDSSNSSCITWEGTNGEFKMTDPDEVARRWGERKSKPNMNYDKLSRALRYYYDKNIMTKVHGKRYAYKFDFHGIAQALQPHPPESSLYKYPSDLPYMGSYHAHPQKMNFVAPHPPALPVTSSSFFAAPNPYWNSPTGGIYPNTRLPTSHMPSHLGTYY
# Summary of the method: as §1
# ELF1 = ELF1 (Homo sapiens, UniProt P32519 1-619)
# Summary of the method: as §1
# EHF = biological target: T5, EHF (Homo sapiens, UniProt Q9NZC4 1-300)
# T5 sequence: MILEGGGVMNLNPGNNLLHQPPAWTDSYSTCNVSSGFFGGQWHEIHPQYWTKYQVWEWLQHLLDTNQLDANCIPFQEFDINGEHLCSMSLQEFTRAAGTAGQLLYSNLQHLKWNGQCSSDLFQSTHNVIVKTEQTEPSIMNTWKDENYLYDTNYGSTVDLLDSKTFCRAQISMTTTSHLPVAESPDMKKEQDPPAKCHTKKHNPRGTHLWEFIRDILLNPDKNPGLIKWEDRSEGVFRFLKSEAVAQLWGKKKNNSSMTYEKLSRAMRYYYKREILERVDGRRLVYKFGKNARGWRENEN
# Summary of the method: as §1
# SPI1 = SPI1 (Homo sapiens, UniProt P17947 1-270)
# Summary of the method: as §1
# SPIB = SPIB (Homo sapiens, UniProt Q01892 1-262)
# Summary of the method: as §1
# ELK3 = biological target: T6, ELK3 (Homo sapiens, UniProt P41970 1-407)
# T6 sequence: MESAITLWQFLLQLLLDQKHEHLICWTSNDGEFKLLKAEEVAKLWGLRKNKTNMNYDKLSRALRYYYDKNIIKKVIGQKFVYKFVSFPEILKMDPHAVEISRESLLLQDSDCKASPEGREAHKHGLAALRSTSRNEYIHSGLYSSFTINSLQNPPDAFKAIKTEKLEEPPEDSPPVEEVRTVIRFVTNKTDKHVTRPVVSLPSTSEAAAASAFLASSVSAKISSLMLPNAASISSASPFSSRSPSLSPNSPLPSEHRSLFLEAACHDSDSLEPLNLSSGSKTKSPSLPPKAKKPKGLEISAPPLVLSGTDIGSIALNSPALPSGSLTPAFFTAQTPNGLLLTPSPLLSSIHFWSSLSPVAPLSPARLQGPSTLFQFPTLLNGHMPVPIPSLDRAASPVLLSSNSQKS
# Summary of the method: as §1
# Sequence of SPIB (Q01892 whole entry): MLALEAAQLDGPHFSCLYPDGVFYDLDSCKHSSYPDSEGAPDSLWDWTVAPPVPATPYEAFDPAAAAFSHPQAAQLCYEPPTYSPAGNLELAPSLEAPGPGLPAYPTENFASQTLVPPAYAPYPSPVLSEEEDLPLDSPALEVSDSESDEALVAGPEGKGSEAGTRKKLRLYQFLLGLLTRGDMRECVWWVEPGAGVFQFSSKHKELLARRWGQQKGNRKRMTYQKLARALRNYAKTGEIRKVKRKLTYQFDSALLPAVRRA
# Sequence of ELF1 (P32519 whole entry): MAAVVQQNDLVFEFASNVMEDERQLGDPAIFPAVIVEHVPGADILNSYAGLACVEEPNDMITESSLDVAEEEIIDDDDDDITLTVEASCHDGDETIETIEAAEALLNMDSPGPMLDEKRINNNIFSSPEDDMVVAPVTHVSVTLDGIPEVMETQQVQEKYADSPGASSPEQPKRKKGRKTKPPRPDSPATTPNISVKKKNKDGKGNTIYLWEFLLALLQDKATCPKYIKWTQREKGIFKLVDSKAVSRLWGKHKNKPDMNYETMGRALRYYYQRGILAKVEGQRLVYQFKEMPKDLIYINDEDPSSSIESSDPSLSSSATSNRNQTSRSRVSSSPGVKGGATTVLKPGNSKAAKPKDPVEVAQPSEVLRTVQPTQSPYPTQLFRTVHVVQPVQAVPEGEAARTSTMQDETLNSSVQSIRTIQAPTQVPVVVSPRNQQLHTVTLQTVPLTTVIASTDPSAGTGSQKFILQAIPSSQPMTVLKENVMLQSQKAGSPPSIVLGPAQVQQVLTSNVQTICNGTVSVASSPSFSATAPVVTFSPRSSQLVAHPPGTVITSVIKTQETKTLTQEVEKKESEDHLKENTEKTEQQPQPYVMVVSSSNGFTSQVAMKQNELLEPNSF
sequence,measurement,setting,value
CGCCTC,binding signal,FLI1,"1.47 fold enrichment (6-mer frequency, TF over GST control)"
same,binding signal,ELK1,"1.49 fold enrichment (6-mer frequency, TF over GST control)"
same,binding signal,GABPA,"1.41 fold enrichment (6-mer frequency, TF over GST control)"
same,binding signal,ERG,"1.39 fold enrichment (6-mer frequency, TF over GST control)"
same,binding signal,ELF1,"1.49 fold enrichment (6-mer frequency, TF over GST control)"
same,binding signal,EHF,"1.4 fold enrichment (6-mer frequency, TF over GST control)"
same,binding signal,SPI1,"1.27 fold enrichment (6-mer frequency, TF over GST control)"
same,binding signal,SPIB,"1.51 fold enrichment (6-mer frequency, TF over GST control)"
same,binding signal,ELK3,"1.46 fold enrichment (6-mer frequency, TF over GST control)"
CCCCCG,binding signal,FLI1,"1.21 fold enrichment (6-mer frequency, TF over GST control)"
same,binding signal,ELK1,"1.09 fold enrichment (6-mer frequency, TF over GST control)"
same,binding signal,GABPA,"1.03 fold enrichment (6-mer frequency, TF over GST control)"
same,binding signal,ERG,"1.18 fold enrichment (6-mer frequency, TF over GST control)"
same,binding signal,ELF1,"1.1 fold enrichment (6-mer frequency, TF over GST control)"
same,binding signal,EHF,"1.1 fold enrichment (6-mer frequency, TF over GST control)"
same,binding signal,SPI1,"1.08 fold enrichment (6-mer frequency, TF over GST control)"
same,binding signal,SPIB,"1.09 fold enrichment (6-mer frequency, TF over GST control)"
same,binding signal,ELK3,"1.07 fold enrichment (6-mer frequency, TF over GST control)"
CCGGTT,binding signal,FLI1,"1.88 fold enrichment (6-mer frequency, TF over GST control)"
same,binding signal,ELK1,"2.1 fold enrichment (6-mer frequency, TF over GST control)"
same,binding signal,GABPA,"1.89 fold enrichment (6-mer frequency, TF over GST control)"
same,binding signal,ERG,"2.2 fold enrichment (6-mer frequency, TF over GST control)"
same,binding signal,ELF1,"1.96 fold enrichment (6-mer frequency, TF over GST control)"
same,binding signal,EHF,"1.97 fold enrichment (6-mer frequency, TF over GST control)"
same,binding signal,SPI1,"2.11 fold enrichment (6-mer frequency, TF over GST control)"
same,binding signal,SPIB,"1.97 fold enrichment (6-mer frequency, TF over GST control)"
same,binding signal,ELK3,"2.26 fold enrichment (6-mer frequency, TF over GST control)"
TCTGTT,binding signal,FLI1,"1.41 fold enrichment (6-mer frequency, TF over GST control)"
same,binding signal,ELK1,"1.47 fold enrichment (6-mer frequency, TF over GST control)"
same,binding signal,GABPA,"1.24 fold enrichment (6-mer frequency, TF over GST control)"
same,binding signal,ERG,"1.42 fold enrichment (6-mer frequency, TF over GST control)"
same,binding signal,ELF1,"1.42 fold enrichment (6-mer frequency, TF over GST control)"
same,binding signal,EHF,"1.45 fold enrichment (6-mer frequency, TF over GST control)"
same,binding signal,SPI1,"1.43 fold enrichment (6-mer frequency, TF over GST control)"
same,binding signal,SPIB,"1.33 fold enrichment (6-mer frequency, TF over GST control)"
same,binding signal,ELK3,"1.15 fold enrichment (6-mer frequency, TF over GST control)"
TTATTA,binding signal,FLI1,"1.17 fold enrichment (6-mer frequency, TF over GST control)"
same,binding signal,ELK1,"1.05 fold enrichment (6-mer frequency, TF over GST control)"
same,binding signal,GABPA,"1.04 fold enrichment (6-mer frequency, TF over GST control)"
same,binding signal,ERG,"1.1 fold enrichment (6-mer frequency, TF over GST control)"
same,binding signal,ELF1,"1.1 fold enrichment (6-mer frequency, TF over GST control)"
same,binding signal,EHF,"1.14 fold enrichment (6-mer frequency, TF over GST control)"
same,binding signal,SPI1,"1.1 fold enrichment (6-mer frequency, TF over GST control)"
same,binding signal,SPIB,"1.04 fold enrichment (6-mer frequency, TF over GST control)"
same,binding signal,ELK3,"1.2 fold enrichment (6-mer frequency, TF over GST control)"
CAGCTT,binding signal,FLI1,"1.2 fold enrichment (6-mer frequency, TF over GST control)"
same,binding signal,ELK1,"1.27 fold enrichment (6-mer frequency, TF over GST control)"
same,binding signal,GABPA,"1.22 fold enrichment (6-mer frequency, TF over GST control)"
same,binding signal,ERG,"1.2 fold enrichment (6-mer frequency, TF over GST control)"
same,binding signal,ELF1,"1.26 fold enrichment (6-mer frequency, TF over GST control)"
same,binding signal,EHF,"1.22 fold enrichment (6-mer frequency, TF over GST control)"
same,binding signal,SPI1,"1.19 fold enrichment (6-mer frequency, TF over GST control)"
same,binding signal,SPIB,"1.2 fold enrichment (6-mer frequency, TF over GST control)"
same,binding signal,ELK3,"1.3 fold enrichment (6-mer frequency, TF over GST control)"
TATCTA,binding signal,FLI1,"1.18 fold enrichment (6-mer frequency, TF over GST control)"
same,binding signal,ELK1,"1.23 fold enrichment (6-mer frequency, TF over GST control)"
same,binding signal,GABPA,"1.35 fold enrichment (6-mer frequency, TF over GST control)"
same,binding signal,ERG,"1.18 fold enrichment (6-mer frequency, TF over GST control)"
same,binding signal,ELF1,"1.18 fold enrichment (6-mer frequency, TF over GST control)"
same,binding signal,EHF,"1.2 fold enrichment (6-mer frequency, TF over GST control)"
same,binding signal,SPI1,"1.27 fold enrichment (6-mer frequency, TF over GST control)"
same,binding signal,SPIB,"1.28 fold enrichment (6-mer frequency, TF over GST control)"
same,binding signal,ELK3,"1.28 fold enrichment (6-mer frequency, TF over GST control)"
GCTACG,binding signal,FLI1,"1.29 fold enrichment (6-mer frequency, TF over GST control)"
same,binding signal,ELK1,"1.22 fold enrichment (6-mer frequency, TF over GST control)"
same,binding signal,GABPA,"1.11 fold enrichment (6-mer frequency, TF over GST control)"
same,binding signal,ERG,"1.11 fold enrichment (6-mer frequency, TF over GST control)"
same,binding signal,ELF1,"1.17 fold enrichment (6-mer frequency, TF over GST control)"
same,binding signal,EHF,"1.19 fold enrichment (6-mer frequency, TF over GST control)"
same,binding signal,SPI1,"1.04 fold enrichment (6-mer frequency, TF over GST control)"
same,binding signal,SPIB,"1.16 fold enrichment (6-mer frequency, TF over GST control)"
same,binding signal,ELK3,"1.26 fold enrichment (6-mer frequency, TF over GST control)"

# From article PMC7862700, “An all-to-all approach to the identification of sequence-specific readers for epigenetic DNA modifications on cytosine”
